Records with an inconclusive call do not appear. Active and inactive are the calls of the source. Rule for the calls: active = hit-call score of the fitted dose curve at least 0.9, where 1 is the maximum; inconclusive = response in the unintended direction; inactive = score below 0.9.
Tests used:
[1] = molecular target: Estrogen receptor (Homo sapiens) (UniProt P03372); experiment: OT_ER_ERaERa_0480: Odyssey Thera (OT) 8-hour HEK293T Protein-Complementation Assay for Estrogen Receptor-alpha/-alpha Homodimer (AID 2283351);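 note: rise in fluorescence from reassembled reporter fragments on ERα LBD homodimer in nucleus or whole cell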
Procedure, shortened: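 HEK293T, stable ERα LBD (aa 310-547) PCA homodimer; 8 h compound exposure; fluorescence intensity, laser scanning cytometer; positive fitting direction, DMSO baseline.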

[2] = molecular target: Estrogen receptor (Homo sapiens) + Estrogen receptor beta (Homo sapiens) (UniProt P03372+Q92731); experiment: OT_ER_ERaERb_1440: Odyssey Thera (OT) 24-hour HEK293T Protein-Complementation Assay for Estrogen Receptor-alpha/-beta Homodimer (AID 2283356);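 note: heteromer of ER alpha and ER beta binding domains; hits raise reporter fluorescence and both agonists and antagonists give an increase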
Procedure, shortened: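 Stable HEK293T PCA line, ERα LBD 310-547 + ERβ LBD 263-489 fused to reporter fragments; 24 h treatment; fluorescence read by laser scanning cytometry; positive fitting direction relative to DMSO.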

[3] = molecular target: Estrogen receptor beta (Homo sapiens) (UniProt Q92731); experiment: OT_ER_ERbERb_0480: Odyssey Thera (OT) 8-hour HEK293T Protein-Complementation Assay for Estrogen Receptor-beta/-beta Homodimer (AID 2283357);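 note: active means signal gain over DMSO baseline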
Procedure, shortened: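 Fluorescence intensity, nuclear for agonists and nuclear plus cytoplasmic for antagonists, was quantified by laser scanning cytometry versus vehicle after 8 h treatment. The cells were HEK293T stably carrying ER beta LBD fragment-complementation partners.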

[4] = molecular target: human Peroxisome Proliferator-activated Receptor alpha (PPARa), PPARA (gene 5465) (UniProt Q07869); experiment: NVS_NR_hPPARa: NovaScreen (NVS) Nuclear Receptor Binding Assay for human Peroxisome Proliferator-activated Receptor alpha (PPARa) (AID 2283359);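 note: activity means loss of TR-FRET signal versus DMSO baseline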
Procedure, shortened: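 Cell-free TR-FRET binding assay with extracted PPARα protein, read 1 h after dosing. Primary screen in duplicate at 25 uM, with actives retested in concentration series. Loss of signal versus DMSO.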

PGR (gene 5241) = PGR (gene 5241) (UniProt P06401); experiment: NVS_NR_hPR: NovaScreen (NVS) Nuclear Receptor Binding Assay for human Progestron Receptor (PR) (AID 2283360);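 note: active means loss of bound radioligand signal versus DMSO baseline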
Procedure, shortened: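 Cell-free radioligand binding using receptor protein extracted from T47D cells, read by scintillation counting 18 hours after dosing. Loss of signal relative to DMSO baseline indicates displacement; primary screen single concentration 25 uM in duplicate, actives followed in concentration series.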

[5] = molecular target: Androgen Receptor/SRC-1 Co-activator, AR (gene 367) (UniProt P10275); experiment: OT_AR_ARSRC1_0960: Odyssey Thera (OT) 16-hour HEK293T Protein-Complementation Assay for Androgen Receptor/SRC-1 Co-activator (AID 2283353);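 note: actives raise the signal above DMSO so potency reflects increased AR and SRC-1 complex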
Procedure, shortened: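 Split-Venus PCA, AR/SRC-1 fusions, stable HEK293T; 16 h compound exposure; imaged at 488 and 635 nm; N/C ratio (488 nm channel), min 400 cells/image; positive-direction fit, DMSO baseline.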

[6] = molecular target: Androgen Receptor/SRC-1 Co-activator, AR (gene 367) (UniProt P10275); experiment: OT_AR_ARSRC1_0480: Odyssey Thera (OT) 8-hour HEK293T Protein-Complementation Assay for Androgen Receptor/SRC-1 Co-activator (AID 2283354);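 note: hits raise the complementation signal above DMSO so AC50 marks enhancers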
Procedure, shortened: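 HEK293T cells stably expressing AR and SRC-1 fused to Venus YFP fragments, imaged 8 h after dosing. Complementation fluorescence scored as nuclear/cytoplasmic ratio at 488 nm in at least 400 cells per image; gain fitted versus DMSO.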

[7] = molecular target: Retinoic acid receptor alpha (Homo sapiens) (UniProt P10276); experiment: NVS_NR_hRAR_Antagonist: NovaScreen (NVS) Nuclear Receptor Binding Assay for human Retinoic Acid Alpha Receptor Antagonism (RAR) (AID 2283358)
Procedure, shortened: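 Cell-free TR-FRET binding assay with extracted human RARalpha in antagonist mode, read 2 h after dosing. Loss of signal was fitted relative to DMSO; the primary screen used 25 uM in duplicate, with concentration series on follow-up.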

[8] = molecular target: rat Androgen Receptor (AR), Ar (gene 24208) (UniProt P15207); experiment: NVS_NR_rAR: NovaScreen (NVS) Nuclear Receptor Binding Assay for rat Androgen Receptor (AR) (AID 2283366)
Procedure, shortened: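 Cell-free radioligand binding on extracts of prostate from testosterone-pretreated rats, read by filter-based scintillation counting 18 h after dosing. Loss of bound signal fitted positively versus DMSO; primary screen in duplicate at 25 uM, actives followed up in concentration series.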

[9] = molecular target: Nuclear receptor subfamily 1 group I member 2 (Homo sapiens) (UniProt O75469); experiment: NVS_NR_hPXR: NovaScreen (NVS) Nuclear Receptor Binding Assay for human Pregnane X Receptor (PXR) (AID 2283365);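 note: a drop in FRET signal versus DMSO baseline means the compound binds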
Procedure, shortened: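 Human PXR protein, cell-free; compound added, incubated 2 h, TR-FRET read. Signal decrease vs DMSO = binding. Screened 25 uM duplicate, actives re-run as dilution series.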

[10] = molecular target: Peroxisome proliferator-activated receptor gamma (Homo sapiens) (UniProt P37231); experiment: NVS_NR_hPPARg: NovaScreen (NVS) Nuclear Receptor Binding Assay for human Peroxisome Proliferator-activated Receptor gamma (PPARg) (AID 2283370)
Procedure, shortened: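 Chemicals were tested first in duplicate at 25 uM, then in concentration series if active. Binding to cell-free PPARg protein was measured by fluorescence polarization after 2 h, with loss of signal scored against DMSO.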

[11] = molecular target: guinea pig Sigma Receptor, Non-selective Binding, SIGMAR1 (gene 100135589) (UniProt Q60492); experiment: NVS_OR_gSIGMA_NonSelective: NovaScreen (NVS) Nuclear Receptor Binding Assay for guinea pig Sigma Receptor, Non-selective Binding (AID 2283367)
Procedure, shortened: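 Radioligand displacement on guinea pig brain membranes, read by filter-based scintillation counting 1 h after dosing. Loss of signal versus DMSO; initial duplicate single-point screen at 25 uM, actives followed in concentration series.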

[12] = test system: guinea pig Dopamine Transporter (DAT), gene 100714898; experiment: NVS_TR_gDAT: NovaScreen (NVS) Transporter Assay for guinea pig Dopamine Transporter (DAT) (AID 2283369);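 note: active compounds lower bound radioligand signal relative to DMSO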
Procedure, shortened: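 Scintillation counts of filter-retained radioligand report binding to guinea pig striatal membranes after 2 h. Activity scored as signal loss relative to DMSO, first at 25 uM in duplicate, then in concentration series to 50 uM.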

[13] = molecular target: human Thyroid Receptor Alpha (TRa), THRA (gene 7067) (UniProt P10827); experiment: NVS_NR_hTRa_Antagonist: NovaScreen (NVS) Nuclear Receptor Binding Assay for human Thyroid Receptor Alpha Antagonism (TRa) (AID 2283362);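 note: activity is loss of signal relative to DMSO baseline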
Procedure, shortened: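 Extracted protein, cell-free; 1 h incubation after dosing; AlphaLISA chemiluminescence binding readout. DMSO = baseline/neg ctrl; signal loss = activity. Primary: duplicate, 25 uM; secondary: conc. series on actives.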

[14] = molecular target: Glucocorticoid receptor (Homo sapiens) (UniProt P04150); experiment: NVS_NR_hGR: NovaScreen (NVS) Nuclear Receptor Binding Assay for human Glucocorticoid Receptor (GR) (AID 2283363)
Procedure, shortened: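 Cell-free radioligand displacement assay on extracted human GR, read 16 h after dosing by filter-based scintillation counting. Screened in duplicate at 25 uM, then concentration series for actives; loss of signal versus DMSO baseline.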

[15] = molecular target: human Adenosine Transporter (Adot), SLC29A1 (gene 2030) (UniProt Q99808); experiment: NVS_TR_hAdoT: NovaScreen (NVS) Transporter Assay for human Adenosine Transporter (Adot) (AID 2283368)
Procedure, shortened: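 U937-derived membranes, cell-free radioligand binding, filter scintillation 1 h after dosing. 25 uM duplicate screen; hits (e.g. 30% inhibition) run in concentration-response up to 50 uM; loss of signal versus DMSO.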

[16] = molecular target: Retinoic acid receptor alpha (Homo sapiens) (UniProt P10276); experiment: NVS_NR_hRARa_Agonist: NovaScreen (NVS) Nuclear Receptor Binding Assay for human Retinoic Acid Alpha Receptor Agonism (RAR) (AID 2283361)
Procedure, shortened: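 Cell-free TR-FRET binding readout with extracted receptor protein, read 2 hours after dosing; gain-of-signal fitted relative to DMSO. Screened in duplicate at 25 uM, actives then run in concentration-response.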

Peroxisome proliferator-activated receptor gamma (Homo sapiens), sequence (P37231 whole entry, looked up): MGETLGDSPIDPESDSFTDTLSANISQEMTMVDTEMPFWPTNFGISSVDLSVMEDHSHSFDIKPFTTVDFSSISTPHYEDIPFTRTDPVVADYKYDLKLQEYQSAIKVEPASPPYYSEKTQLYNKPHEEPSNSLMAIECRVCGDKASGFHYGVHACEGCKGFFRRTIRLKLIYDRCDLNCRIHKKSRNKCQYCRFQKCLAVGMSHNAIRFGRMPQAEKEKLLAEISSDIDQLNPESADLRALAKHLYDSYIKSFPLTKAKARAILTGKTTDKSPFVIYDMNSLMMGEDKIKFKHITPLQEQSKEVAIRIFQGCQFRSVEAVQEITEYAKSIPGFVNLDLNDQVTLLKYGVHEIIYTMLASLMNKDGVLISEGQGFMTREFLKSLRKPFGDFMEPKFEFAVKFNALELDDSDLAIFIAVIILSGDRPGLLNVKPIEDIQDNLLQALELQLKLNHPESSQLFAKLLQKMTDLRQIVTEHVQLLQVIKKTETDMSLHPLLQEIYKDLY
Estrogen receptor beta (Homo sapiens), sequence (Q92731 whole entry, looked up, the tested form may be a part): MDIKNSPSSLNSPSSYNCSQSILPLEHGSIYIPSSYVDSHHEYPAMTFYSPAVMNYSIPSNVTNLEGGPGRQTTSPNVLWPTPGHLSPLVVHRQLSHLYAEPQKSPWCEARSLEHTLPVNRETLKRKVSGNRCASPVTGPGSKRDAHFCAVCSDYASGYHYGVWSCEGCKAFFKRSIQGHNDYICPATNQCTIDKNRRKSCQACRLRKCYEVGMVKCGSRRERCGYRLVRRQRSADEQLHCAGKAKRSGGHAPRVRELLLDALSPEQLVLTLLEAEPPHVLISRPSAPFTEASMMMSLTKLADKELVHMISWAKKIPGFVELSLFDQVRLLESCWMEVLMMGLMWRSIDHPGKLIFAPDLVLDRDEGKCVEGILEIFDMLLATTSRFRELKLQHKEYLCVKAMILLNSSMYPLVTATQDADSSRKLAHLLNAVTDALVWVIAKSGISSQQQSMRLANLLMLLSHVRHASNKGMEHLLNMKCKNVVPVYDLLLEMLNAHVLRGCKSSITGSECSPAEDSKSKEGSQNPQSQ
PGR (gene 5241), sequence (P06401 whole entry, looked up): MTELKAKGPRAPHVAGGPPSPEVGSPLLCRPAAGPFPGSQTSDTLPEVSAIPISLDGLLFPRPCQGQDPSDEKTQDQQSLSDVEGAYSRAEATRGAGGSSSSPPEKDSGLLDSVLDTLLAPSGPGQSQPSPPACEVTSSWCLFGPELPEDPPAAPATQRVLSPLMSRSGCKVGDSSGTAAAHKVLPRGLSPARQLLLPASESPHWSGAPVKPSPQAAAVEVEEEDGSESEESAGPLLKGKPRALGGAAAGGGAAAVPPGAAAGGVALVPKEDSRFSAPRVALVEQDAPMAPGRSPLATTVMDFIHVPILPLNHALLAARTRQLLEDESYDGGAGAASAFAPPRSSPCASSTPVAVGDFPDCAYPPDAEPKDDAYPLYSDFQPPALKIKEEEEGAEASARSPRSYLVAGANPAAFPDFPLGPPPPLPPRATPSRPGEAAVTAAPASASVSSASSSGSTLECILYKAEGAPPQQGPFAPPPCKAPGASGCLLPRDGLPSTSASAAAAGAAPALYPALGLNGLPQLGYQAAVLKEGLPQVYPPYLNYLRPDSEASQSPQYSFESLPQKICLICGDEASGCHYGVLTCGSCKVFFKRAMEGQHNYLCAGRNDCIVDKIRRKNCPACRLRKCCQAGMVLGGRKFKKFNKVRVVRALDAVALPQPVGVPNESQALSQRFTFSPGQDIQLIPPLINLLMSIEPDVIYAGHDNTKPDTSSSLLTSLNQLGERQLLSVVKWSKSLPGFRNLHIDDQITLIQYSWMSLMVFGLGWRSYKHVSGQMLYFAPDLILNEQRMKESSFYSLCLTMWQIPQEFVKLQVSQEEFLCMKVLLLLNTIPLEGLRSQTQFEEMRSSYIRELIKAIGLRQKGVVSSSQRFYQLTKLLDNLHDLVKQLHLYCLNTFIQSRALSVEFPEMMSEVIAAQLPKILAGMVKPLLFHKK
human Thyroid Receptor Alpha (TRa), THRA (gene 7067), sequence (P10827 whole entry, looked up): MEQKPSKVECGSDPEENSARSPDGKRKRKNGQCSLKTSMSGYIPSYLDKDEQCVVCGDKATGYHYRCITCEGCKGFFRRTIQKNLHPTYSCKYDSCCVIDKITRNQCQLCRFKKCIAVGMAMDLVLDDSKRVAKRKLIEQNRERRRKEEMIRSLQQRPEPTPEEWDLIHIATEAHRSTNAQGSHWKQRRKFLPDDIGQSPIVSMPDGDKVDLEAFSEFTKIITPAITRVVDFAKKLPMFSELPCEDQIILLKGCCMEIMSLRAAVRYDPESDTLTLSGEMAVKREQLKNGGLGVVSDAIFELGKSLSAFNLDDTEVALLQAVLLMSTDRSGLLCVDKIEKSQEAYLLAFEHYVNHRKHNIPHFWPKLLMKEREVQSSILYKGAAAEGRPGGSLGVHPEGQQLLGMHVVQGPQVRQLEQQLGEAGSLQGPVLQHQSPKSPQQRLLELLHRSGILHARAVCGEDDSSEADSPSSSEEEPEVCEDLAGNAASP
Nuclear receptor subfamily 1 group I member 2 (Homo sapiens), sequence (O75469 whole entry, looked up): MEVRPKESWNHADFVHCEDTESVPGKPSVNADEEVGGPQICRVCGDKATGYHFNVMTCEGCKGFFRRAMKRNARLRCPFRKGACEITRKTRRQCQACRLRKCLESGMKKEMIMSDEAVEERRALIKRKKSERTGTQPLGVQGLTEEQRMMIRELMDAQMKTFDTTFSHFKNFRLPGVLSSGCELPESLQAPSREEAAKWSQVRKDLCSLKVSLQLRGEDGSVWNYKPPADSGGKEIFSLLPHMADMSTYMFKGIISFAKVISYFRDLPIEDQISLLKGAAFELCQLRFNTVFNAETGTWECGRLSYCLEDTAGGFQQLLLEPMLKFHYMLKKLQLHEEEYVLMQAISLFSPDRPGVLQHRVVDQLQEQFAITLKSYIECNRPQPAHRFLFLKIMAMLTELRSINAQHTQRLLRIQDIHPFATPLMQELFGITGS
human Peroxisome Proliferator-activated Receptor alpha (PPARa), PPARA (gene 5465), sequence (Q07869 whole entry, looked up): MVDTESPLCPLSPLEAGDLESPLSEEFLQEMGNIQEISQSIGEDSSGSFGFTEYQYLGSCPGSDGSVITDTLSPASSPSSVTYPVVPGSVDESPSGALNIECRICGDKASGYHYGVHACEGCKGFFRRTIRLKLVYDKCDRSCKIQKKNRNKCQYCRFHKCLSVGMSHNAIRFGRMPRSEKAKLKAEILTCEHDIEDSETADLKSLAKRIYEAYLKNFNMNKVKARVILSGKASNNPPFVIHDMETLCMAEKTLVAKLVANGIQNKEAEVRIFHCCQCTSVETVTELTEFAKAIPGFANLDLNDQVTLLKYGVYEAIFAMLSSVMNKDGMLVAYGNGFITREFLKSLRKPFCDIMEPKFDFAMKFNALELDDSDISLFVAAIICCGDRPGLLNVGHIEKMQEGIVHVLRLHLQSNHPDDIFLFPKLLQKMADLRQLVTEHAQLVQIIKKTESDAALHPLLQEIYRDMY
Androgen Receptor/SRC-1 Co-activator, AR (gene 367), sequence (P10275 whole entry, looked up, the tested form may be a part): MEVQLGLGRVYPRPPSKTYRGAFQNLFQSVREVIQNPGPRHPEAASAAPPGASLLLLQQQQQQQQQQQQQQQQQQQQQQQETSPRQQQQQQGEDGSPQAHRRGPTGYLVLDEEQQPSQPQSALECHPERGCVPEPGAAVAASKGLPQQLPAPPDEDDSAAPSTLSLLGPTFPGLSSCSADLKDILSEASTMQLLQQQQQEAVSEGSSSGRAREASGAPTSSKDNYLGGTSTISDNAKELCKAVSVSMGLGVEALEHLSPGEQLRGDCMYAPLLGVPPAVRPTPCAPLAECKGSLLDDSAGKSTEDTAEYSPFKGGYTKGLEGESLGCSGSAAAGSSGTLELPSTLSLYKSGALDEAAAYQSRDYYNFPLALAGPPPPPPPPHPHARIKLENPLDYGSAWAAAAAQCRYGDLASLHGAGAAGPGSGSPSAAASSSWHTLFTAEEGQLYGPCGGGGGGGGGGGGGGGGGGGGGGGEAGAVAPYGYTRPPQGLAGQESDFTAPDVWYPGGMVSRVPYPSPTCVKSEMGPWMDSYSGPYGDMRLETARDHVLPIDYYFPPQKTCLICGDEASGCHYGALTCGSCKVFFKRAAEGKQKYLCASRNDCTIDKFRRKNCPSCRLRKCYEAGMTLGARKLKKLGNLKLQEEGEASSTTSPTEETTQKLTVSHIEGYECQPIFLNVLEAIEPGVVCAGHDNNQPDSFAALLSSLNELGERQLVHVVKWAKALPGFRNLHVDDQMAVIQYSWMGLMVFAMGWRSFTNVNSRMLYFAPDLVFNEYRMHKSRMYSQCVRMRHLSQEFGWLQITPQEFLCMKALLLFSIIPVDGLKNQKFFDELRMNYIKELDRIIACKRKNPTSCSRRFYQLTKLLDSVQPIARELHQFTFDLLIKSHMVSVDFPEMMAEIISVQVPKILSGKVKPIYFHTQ
Retinoic acid receptor alpha (Homo sapiens), sequence (P10276 whole entry, looked up): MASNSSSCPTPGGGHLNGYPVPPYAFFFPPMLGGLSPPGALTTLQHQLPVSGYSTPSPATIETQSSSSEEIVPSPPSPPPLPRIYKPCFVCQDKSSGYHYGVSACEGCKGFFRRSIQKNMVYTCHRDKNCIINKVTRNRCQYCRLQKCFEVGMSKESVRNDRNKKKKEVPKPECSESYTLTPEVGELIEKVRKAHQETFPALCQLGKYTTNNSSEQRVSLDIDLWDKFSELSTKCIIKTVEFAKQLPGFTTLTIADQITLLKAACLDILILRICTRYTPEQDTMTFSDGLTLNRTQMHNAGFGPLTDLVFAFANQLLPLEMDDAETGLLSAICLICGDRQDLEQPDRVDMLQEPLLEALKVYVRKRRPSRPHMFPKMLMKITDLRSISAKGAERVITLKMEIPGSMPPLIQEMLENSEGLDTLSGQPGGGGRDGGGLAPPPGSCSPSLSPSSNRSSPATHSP
guinea pig Sigma Receptor, Non-selective Binding, SIGMAR1 (gene 100135589), sequence (Q60492 whole entry, looked up): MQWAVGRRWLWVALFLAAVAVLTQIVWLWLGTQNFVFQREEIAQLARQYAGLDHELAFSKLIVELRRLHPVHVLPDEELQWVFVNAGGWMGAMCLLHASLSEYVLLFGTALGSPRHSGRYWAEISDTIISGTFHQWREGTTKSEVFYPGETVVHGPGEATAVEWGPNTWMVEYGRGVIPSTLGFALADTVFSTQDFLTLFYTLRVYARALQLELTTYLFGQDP

SMILES: CN(C)CCCN(C)CCCN(C)C
- outcome [1]: inactive
- outcome [2]: inactive
- outcome [3]: inactive
- outcome [4]: inactive
- outcome (PGR (gene 5241)): inactive

SMILES: O=C1OC(c2ccc(O)cc2)(c2ccc(O)cc2)c2ccccc21
- AC50 [5]: 35.3 µM (active)
- AC50 [6]: 60.1 µM (active)
- AC50 [3]: 12 µM (active)
- outcome [7]: inactive
- AC50 [8]: 6.69 µM (active)

SMILES: CC(=O)OCC(COC(C)=O)OC(C)=O
- outcome [3]: inactive

SMILES: CC(C)c1cccc(C(C)C)c1NC(=O)NS(=O)(=O)c1cc(C(C)(C)O)co1
- outcome [3]: inactive
- outcome [4]: inactive

SMILES: NC=O
- outcome [3]: inactive

SMILES: CCCCCCCCCCCCCCCCO
- outcome [1]: inactive
- outcome [2]: inactive

SMILES: C#CC(O)C(CC)CCCC (stereo not drawn)
- AC50 [5]: 72.6 µM (active)
- AC50 [6]: 93.7 µM (active)
- outcome [3]: inactive

SMILES: CC(=O)CC(c1ccccc1)c1c(O)c2ccccc2oc1=O (stereo not drawn)
- outcome [9]: inactive

SMILES: CC(N)=O
- outcome [3]: inactive
- AC50 [10]: 4.98 µM (active)

SMILES: Cn1cnc2c1c(=O)[nH]c(=O)n2C
- outcome (PGR (gene 5241)): inactive
- outcome [11]: inactive
- AC50 [12]: 10.5 µM (active)
- outcome [10]: inactive

SMILES: C=CCc1ccc(OC)c(OC)c1
- outcome [3]: inactive
- outcome [10]: inactive

SMILES: CC(=O)O
- outcome (PGR (gene 5241)): inactive

SMILES: CO[C@@H]1COCC[C@@H]1N[C@@H]1CC[C@@](C(=O)N2CCc3ncc(C(F)(F)F)cc3C2)(C(C)C)C1
- outcome [3]: inactive
- outcome (PGR (gene 5241)): inactive
- AC50 [11]: 1.94 µM (active)
- AC50 [10]: 15.8 µM (active)

SMILES: Cc1cc(Cc2ccc(N)c(C)c2)ccc1N
- AC50 [3]: 67.6 µM (active)
- outcome [13]: inactive
- outcome [14]: inactive

SMILES: CCCCC(CC)CO (stereo not drawn)
- outcome [3]: inactive
- AC50 [10]: 0.00905 µM (active)

SMILES: CC(C)NCC(O)c1ccc(O)c(O)c1 (stereo not drawn)
- outcome [3]: inactive
- outcome [4]: inactive
- outcome [13]: inactive
- AC50 [10]: 9.71 µM (active)

SMILES: OCC(O)CO
- outcome (PGR (gene 5241)): inactive
- AC50 [10]: 0.00229 µM (active)

SMILES: O=C(O)c1cccnc1
- outcome [3]: inactive
- outcome (PGR (gene 5241)): inactive

SMILES: CC(C)(C)c1ccccc1
- outcome [3]: inactive
- outcome [4]: inactive
- outcome [9]: inactive

SMILES: COC(=O)[C@H]1[C@H]2C[C@@H]3c4[nH]c5cc(OC)ccc5c4CCN3C[C@H]2C[C@@H](OC(=O)c2cc(OC)c(OC)c(OC)c2)[C@@H]1OC
- AC50 [15]: 6.6 µM (active)

SMILES: CC(=O)O[C@]1(C(C)=O)CC[C@H]2[C@@H]3C=C(Cl)C4=CC(=O)[C@@H]5C[C@@H]5[C@]4(C)[C@H]3CC[C@@]21C
- outcome [3]: inactive
- outcome [4]: inactive
- outcome [9]: inactive

SMILES: CC(C)COC(=O)CCCCC(=O)OCC(C)C
- outcome [4]: inactive
- outcome (PGR (gene 5241)): inactive

SMILES: CC(C)(O)c1ccc(CNC(=O)c2cccnc2Oc2ccc(F)cc2)cc1
- AC50 [15]: 34.7 µM (active)

SMILES: Oc1ccccc1O
- outcome [3]: inactive
- outcome [4]: inactive
- AC50 [10]: 0.00229 µM (active)

SMILES: O=C1O[C@H]([C@H](O)CO)C(O)=C1O
- outcome [3]: inactive
- outcome [10]: inactive

SMILES: CCCCOC(=O)CCCCC(=O)OCCCC
- outcome [4]: inactive
- outcome [14]: inactive

SMILES: C/C=C/C=C/C(=O)O
- outcome [3]: inactive
- outcome [10]: inactive

SMILES: Nc1nc(Cl)nc2c1ncn2[C@H]1C[C@H](O)[C@@H](CO)O1
- outcome [4]: inactive

SMILES: O=C1c2c(O)cccc2Cc2cccc(O)c21
- outcome [9]: inactive

SMILES: O=C1NC(=O)C(c2ccccc2)(c2ccccc2)N1
- outcome [13]: inactive
- outcome [9]: inactive

SMILES: CC(=O)[C@@]1(O)CC[C@H]2[C@@H]3CCC4=CC(=O)CC[C@]4(C)[C@H]3CC[C@@]21C
- outcome [3]: inactive
- AC50 (PGR (gene 5241)): 0.645 µM (active)
- outcome [16]: inactive
- outcome [9]: inactive
